PubChem BioAssay (NCI)
About 79,000 compounds went through this panel and 15% of them were active in at least one assay; those are over-represented in the sample as a whole. A number with no mark means an inactive call. No stated cut-off is given here; in the data, active means growth inhibition above about 70%; inactive means the rest.

assay: NCI Yeast Anticancer Drug Screen. Data for the bub3 strain (AID 167); details: S. cerevisiae bub3 mutant strain, at 50.0 µM, active compounds read high
How it was run: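 Mutant yeast screening strain plus compound; vehicle-treated cultures serve as the 0% inhibition reference.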

Compared with `NNc1ncnc2cccc(Cl)c12`, `CCCOC(=O)Nc1cccc(Cl)c1` is lower in growth inhibition: 1.8% for the first, -9.35% for the second.

First: COCCCC12C=C(OC)C(=O)C=C1OC(c1cc(OC)c(OC)c(OC)c1)C2C (centres undefined)
Second: CCC(c1ccc(OC)cc1)c1cc2c(cc1OCCO)OCO2 (centres undefined)
The growth inhibition of the first is lower: -32.5% for the first, 58.1% for the second.

Compared with `COc1ccc2c(c1)CC1c3[nH]c4ccccc4c3CCN1C2` (centres undefined), `O=C1c2ccccc2C(=O)N1/N=C\c1ccc(O)cc1` is lower in growth inhibition: 19.1% for the first, 0.95% for the second.

Compared with `Cc1ccc(NCC(O)CN2CCCC2)cc1` (centres undefined), `Cc1ccc(C(C)(CCC(=O)O)c2ccc(C)o2)o1` is higher in growth inhibition: -14.9% for the first, 8.5% for the second.

Compared with `CC(=O)/C(C)=C\c1ccc(C(C)C)cc1`, `CSc1ccc(NC(=O)Oc2ccc(NC(C)=O)cc2)cc1` is higher in growth inhibition: 10.9% for the first, 22.8% for the second.

First: O=C(CO)c1ccc(-c2ccccc2)cc1
Second: ClC(Cl)=C(c1ccccc1)c1ccccc1
The growth inhibition of the first is higher: 4.95% for the first, -4.45% for the second.

Going from `COC(=O)c1cc(C(=O)OC)cc([N+](=O)[O-])c1` to `CC(C)C/C(CC(=O)CCC(=O)Nc1ccccc1[N+](=O)[O-])=N\NC(=O)c1cc2ccccc2cc1O`, the growth inhibition rises from -38.5% to 9.8%.

Going from `Cc1ccc(S(=O)(=O)OCC(C)C(c2ccccc2)c2ccccc2)cc1` (centres undefined) to `c1ccc(CC[n+]2ccncc2)cc1`, the growth inhibition rises from -3.3% to 7.15%.

Compared with `CC(C)C(=O)OC1CCCCC1Cc1ccccn1` (centres undefined), `NNC(=O)Nc1ccccc1` is lower in growth inhibition: 24.1% for the first, -2.4% for the second.

Work on `CCCCCCCCCCCCCCCCCC/C(CC)=N/Nc1ccc([N+](=O)[O-])cc1[N+](=O)[O-]` yielded a growth inhibition of 11.2%.
